# Literature values, collected in PubChem BioAssay AID977608.
# The whole screen tested about 4,300 compounds, of which about 4,300 (100%) were called active. Cut-off not given; nearly all actives show IC50 up to about 1400 µM. So high a share suggests a set chosen from earlier hits. This is one part of the list. Where a SMILES comes first, the peptide text is derived from it. Square brackets hold non-standard residues; d marks the D form. Peptide text beside a SMILES is read from it. * marks the point of attachment. Orn(CH(NH2)2) = NC(N)NCCC[C@H](N)C(=O)O; Abu = CC[C@H](N)C(=O)O; Dap = NC[C@H](N)C(=O)O; Propionyl = CCC(=O)*
# Experiment: literature IC50 values for PDB complexes, PDB-derived complexes (AID 977608)
# Conditions: PDB protein-ligand complexes
structure (smiles),measurement,setting,value
COCCOCCc1c(C)c2cc(OC)c(O)c(C)c2oc1=O,IC50,"protein: Serine/threonine-protein kinase/endoribonuclease IRE1-alpha, PDB entry 4pl3",0.29 µM (active)
Cc1cc(O)c(C(C)C)cc1N=O,IC50,"protein: Serine/threonine-protein kinase PLK1, PDB entry 4h71",35.6 µM (active)
Oc1ccc(-c2nc(-c3ccc(F)cc3)c(-c3ccncc3)[nH]2)cc1,IC50,"protein: Bromodomain-containing protein 4 BRD4-1, PDB entry 4o77",2.5 µM (active)
N#Cc1ccc(O)cc1F,IC50,"protein: M-phase inducer phosphatase 2 CDC25B, PDB entry 4wh7",5000 µM (active)
CC(=O)N1CCC[C@H]([C@]2(Cc3cccc(Cl)c3)C(=O)Nc3cc(Cl)ccc32)C1,IC50,"protein: Humanized Xenopus E3 ubiquitin-protein ligase Mdm2, PDB entry 4lwt",3.9 µM (active)
CCOc1c(I)cc(Cl)cc1CNCCCNC(=O)Nc1ccsc1,IC50,"protein: Trypanosoma brucei methionyl-tRNA synthetase, PDB entry 4mw7",10 µM (active)
OCc1cc(-c2cn[nH]c2-c2ccc(F)cc2)ccn1,IC50,"protein: Casein kinase I isoform delta, PDB entry 4kbc",0.0142 µM (active)
COc1ccccc1-n1c(-c2cc(O)ccc2C)c[n+]2c3c(=O)[nH]c(=O)n(C)c3[nH]c12,IC50,"protein: EPH receptor A3, PDB entry 4gk2",0.0016 µM (active)
O=C1CCN(c2cccc([N+](=O)[O-])c2)C(=O)N1,IC50,"protein: Bifunctional protein GlmU, PDB entry 4kpz",1950 µM (active)
CCC(=O)NC[C@H](NC(=O)[C@@H](NC(=O)[C@@H]1CCCN1C(=O)[C@H](CCCNC(N)N)NC(=O)[C@H](CC(C)C)NC(=O)[C@@H](N)CCCCN)C(C)C)C(=O)N[C@@H](CCSC)C(=O)N[C@H](C(=O)N[C@@H](CCCNC(N)N)C(=O)N1CCC[C@H]1C(=O)N[C@@H](Cc1c[nH]c2ccccc12)C(=O)N[C@H](C(=O)N[C@@H](CCCNC(N)N)C(=O)O)C(C)C)C(C)C (H-KL[Orn(CH(NH2)2)]PV[Dap](Propionyl)MV[Orn(CH(NH2)2)]PWV[Orn(CH(NH2)2)]-OH),IC50,"protein: E3 ubiquitin-protein ligase SIAH1 (T156C mutation), PDB entry 4i7c",0.006 µM (active)
CCC(=O)NCCCC[C@H](NC(=O)[C@@H]1CCCN1C(=O)[C@H](CCCNC(N)N)NC(=O)[C@@H](NC(=O)[C@H](CCSC)NC(=O)[C@H](C)NC(=O)[C@@H](NC(=O)[C@@H]1CCCN1C(=O)[C@H](CCCNC(N)N)NC(=O)[C@H](CC(C)C)NC(=O)[C@H](CCCCN)NC(C)=O)C(C)C)C(C)C)C(=O)N[C@H](C(=O)N[C@@H](CCCNC(N)N)C(=O)O)C(C)C (Ac-KL[Orn(CH(NH2)2)]PVAMV[Orn(CH(NH2)2)]PK(Propionyl)V[Orn(CH(NH2)2)]-OH),IC50,"protein: E3 ubiquitin-protein ligase SIAH1, PDB entry 4i7d",0.1 µM (active)
CSCC[C@H](NC(=O)[C@@H]1CCCN1C(=O)CNC(=O)[C@H](CO[P+](O)(O)O)NC(=O)[C@H](Cc1ccc(O)cc1)NC(=O)[C@@H](NC(=O)[C@@H](N)CCCNC(N)N)[C@@H](C)O)C(=O)N[C@@H](CC(N)=O)C(=O)N[C@@H](CCCCN)C(=O)N[C@H](C(=O)O)C(C)C,IC50,"protein: HLA class I histocompatibility antigen, PDB entry 3bh9",0.117 µM (active)
CC[C@H](NC(=O)[C@@H](NC(=O)[C@@H]1CCCN1C(=O)[C@H](CCCNC(N)N)NC(=O)[C@@H](N)CC(C)C)C(C)C)C(=O)N[C@@H](CCSC)C(=O)N[C@H](C(=O)N[C@@H](CCCNC(N)N)C(=O)N1CCC[C@H]1C(=O)N[C@H](C(=O)N[C@H](C(=O)O)C(C)C)[C@@H](C)O)C(C)C (H-L[Orn(CH(NH2)2)]PV[Abu]MV[Orn(CH(NH2)2)]PTV-OH),IC50,"protein: E3 ubiquitin-protein ligase SIAH1, PDB entry 4i7b",2 µM (active)
CC(C)C[C@H](NC(=O)[C@H](CC(C)C)NC(=O)[C@H](CC(C)C)NC(=O)[C@H](CCCCN)NC(=O)[C@H](CCCCN)NC(=O)[C@H](CC(C)C)NC(=O)[C@H](CC(C)C)NC(=O)[C@H](CO)NC(=O)[C@@H]1CCCN1)C(=O)N[C@@H](C)C(=O)N1CCC[C@H]1C(=O)N[C@@H](C)C=O (H-PSLLKKLLLAPA-aldehyde),IC50,"protein: PPARgama, PDB entry 3cs8",1.7 µM (active)
CC(C)C[C@H](NC(=O)[C@@H](O)CC(=O)O)C(=O)NCCCCNC(N)N,IC50,"protein: Streptopain, PDB entry 4d8e",0.098 µM (active)
CCC(CC)[C@H](NC(C)=O)[C@@H]1[C@H](O)[C@@H](C(=O)O)C[C@H]1NC(N)N,IC50,"protein: Neuraminidase, PDB entry 4mwv",0.0004 µM (active)
same,IC50,"protein: Neuraminidase, PDB entry 4mx0",0.185 µM (active)
CC(C)Oc1ccc(-c2ccnc(NC([P+](O)(O)O)[P+](O)(O)O)c2)cc1,IC50,"protein: human farnesyl pyrophosphate synthase (FPPS), PDB entry 4h5c",0.028 µM (active)
C[C@H](CC(=O)O)C1NN(C)C2N=C(N)NC(=O)C2C1O (stereo partly drawn),IC50,"protein: Dihydropteroate Synthase, PDB entry 4d9p",145 µM (active)
COc1ccc(C(=O)CCC(=O)O)c(O)c1,IC50,"protein: Orotidine 5'-phosphate decarboxylase, PDB entry 3vi2",170 µM (active)
CN1CCN(c2ccc(-c3ccncc3-c3cc(F)c(O)c(F)c3)cc2)CC1,IC50,"protein: Ribosomal protein S6 kinase alpha-3 RSK2, PDB entry 4nus",0.005 µM (active)
CCCn1cnc2c1c(=O)n(CCCCC(C)=O)c(=O)n2C,IC50,"protein: Chitinase A(W275G mutant), PDB entry 3as2",360 µM (active)
CC[C@H](C)[C@H](NC(C)=O)C(=O)N[C@@H](Cc1ccc(O)cc1)C(=O)N[C@@H](Cc1ccc(O)cc1)[P+](O)(O)O,IC50,"protein: Human testis angiotensin converting enzyme, PDB entry 4bzr",0.025 µM (active)
O=C(NCc1cccc(O)c1)Nc1nc(-c2ccncc2)cs1,IC50,"protein: Rho-associated protein kinase 1, PDB entry 3twj",0.0145 µM (active)
CC(C)OCC[N+]1=C2NC(=[N+]3CCOCC3)CC(=O)N2CC[C@H]1C(F)(F)F,IC50,"protein: PHOSPHATIDYLINOSITOL 3-KINASE CATALYTIC SUBUNIT TYPE 3 Vsp34, PDB entry 4uwg",0.007 µM (active)
C[C@@H]1COC[C@@H](C)[N+]1=C1CC(=O)N2CC[C@@H](C(F)(F)F)[N+](Cc3ccc(Cl)s3)=C2N1,IC50,"protein: PHOSPHATIDYLINOSITOL 3-KINASE CATALYTIC SUBUNIT TYPE 3 Vsp34, PDB entry 4uwk",0.001 µM (active)
O/N=C/c1ccc(O)cc1,IC50,"protein: Macrophage Migration Inhibitory Factor (MIF), PDB entry 2ooz",7 µM (active)
CC(C)[C@H]1[C@H](C(=O)N2CCC[C@H]2C(=O)N(C)C)SC2=N[C@@](C)(c3ccc(Cl)cc3)[C@@H](c3ccc(Cl)cc3)N21,IC50,"protein: E3 ubiquitin-protein ligase Mdm2, PDB entry 3vzv",0.0092 µM (active)
